The target in experiment [1] is Calcium and integrin-binding protein 1 (Homo sapiens) (UniProt Q99828). The experiment can be described thus: Primary qHTS for Identification of Calcium Integrin Binding Protein 1 (CIB1) Competitor (AID 1508620). Put shortly:
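Fluorescence polarization competition: CIB1-GST (1 uM final) preincubated with compound 15 min at room temperature, then FITC-labeled alphaIIb peptide (100 nM final) added for another 15 min. Polarization read at Ex 480/Em 540.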
In general terms: Quantitative high-throughput screening tests each substance at several concentrations.

Experiment [2] can be described thus: Primary qHTS for inhibitors of nuclear receptor binding SET domain protein 2 (NSD2) in an isogenic RCH-ACV NSD2 p.E1099K mutant (9B) (AID 1645876). Note: nearly all actives have a fitted effect of over 70% in size.
Experiment [3] is described as follows: Primary qHTS for inhibitors of nuclear receptor binding SET domain protein 2 (NSD2) in an RCH-ACV wild type WT cells (2C) (AID 1645877). Note: nearly all actives have a fitted effect of over 70% in size.

Structures are written as SMILES. Several values for one entry are separate records, joined by “and”; a condition that tells them apart may be missing. Equal entries are not always repeated. Results filed as inconclusive are left out. A number with no mark means an inactive call. Activity calls are given as the source filed them. Calls come from the whole dose curve; as a rule, active = well fitted curve in the direction sought with a large enough effect; inconclusive = small, poorly fitted or top-dose-only effect, or another doubt; inactive = no such curve, though single readings can be large; an effect the other way counts as inactive or inconclusive.
Potency is the fitted concentration of half-maximal effect.

Sequence of Calcium and integrin-binding protein 1 (Homo sapiens) (Q99828 whole entry, looked up): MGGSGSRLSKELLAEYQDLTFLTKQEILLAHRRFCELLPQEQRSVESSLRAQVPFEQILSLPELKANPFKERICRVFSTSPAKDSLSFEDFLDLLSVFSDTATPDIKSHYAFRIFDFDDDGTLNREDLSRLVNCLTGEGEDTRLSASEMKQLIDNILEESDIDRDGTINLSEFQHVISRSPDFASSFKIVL

With `C=C1CC2OC(=O)C(=C)C2C(O)/C=C(\C)CCC1O` (stereo not drawn), the Potency result in experiment [1] was “inactive”. Also, the Potency was 18.3 µM (active) in experiment [2] and 16.3 µM (active) in experiment [3].

As to `CCc1cccc(CC)c1-n1c(C=C(C)C)c(C(=O)N2CCNCC2)cc(-c2nc(-c3ccc(C(F)(F)F)cc3)cs2)c1=O`, in experiment [1], the Potency result is “inactive”. Further, the results for the Potency in experiment [2] and in experiment [3] were 8.93 µM (active) and 10 µM (active), respectively.

For the compound `Cc1[nH]c(/C=C2\C(=O)Nc3ccc(S(=O)(=O)N(C)c4cccc(Cl)c4)cc32)c(C)c1C(=O)N1CCN(C)CC1`, in experiment [1], the Potency result is “inactive”. In addition, the Potency in experiment [2] was 9.16 µM (active) and 5.25 µM (active); in experiment [3], 7.28 µM (active) and 5.25 µM (active).

`C/C=C(\C)C(=O)O[C@H]1C=C(CO)C(=O)[C@H](OC(C)=O)[C@H]1C(C)C`: in experiment [1], the Potency entry was “inactive”. Further, the Potency in experiment [2] and in experiment [3] was 2.84 µM (active) each time.

Consider `CC(C)n1cnc2c(-c3cnc(N)nc3)nc(N3CCOCC3)nc21`, for which the Potency result in experiment [1] was “inactive”. In addition, the Potency is 0.159 µM (active) in experiment [2] and 0.224 µM (active) in experiment [3].

With `O=S(=O)(NCc1ccccn1)c1ccc(Br)c2ccccc12`, the Potency result in experiment [1], in experiment [2] and in experiment [3] was “inactive” each time.

For the compound `Cc1cc2ncc(C(=O)NCC(C)(C)NCC(=O)N3CCC[C@H]3C#N)cn2n1`, the Potency result in experiment [1], in experiment [2] and in experiment [3] was “inactive” throughout.

In the case of `C=C(C=O)[C@]1(O)C[C@@]2(C)C(=CC1=O)C=C[C@H](OC(=O)/C=C/C=C/[C@H](C)CC)[C@@H]2C`, the Potency result in experiment [1] was “inactive”. In addition, the Potency in experiment [2] is 3.17 µM (active); in experiment [3] it was 1.59 µM (active).

On to `C=C(C(=O)O[C@H]1C/C(C)=C/CC/C(CO)=C/[C@H]2OC(=O)C(=C)[C@H]12)C(O)CO` (stereo partly drawn), for which the Potency result in experiment [1] was “inactive”. The results for the Potency in experiment [2] and in experiment [3] were 7.13 µM (active) and 2.84 µM (active), respectively.

For `CCC/C=C/C=C/C1CC(O)C2(O)C(=O)OCC12` (stereo not drawn), the Potency entry in experiment [1], in experiment [2] and in experiment [3] was “inactive” each time.

For `COc1ccc(C(=O)O[C@H]2C=COC=C3C=C4C(=O)N(C)C(=S)C(=O)N4[C@@H]32)cc1Oc1cc(C=O)ccc1O`, the Potency was 22.4 µM (active) in experiment [1], 6.32 µM (active) in experiment [2] and 2.82 µM (active) in experiment [3].

For the compound `COc1ccc(-n2c(SCCCN3C(=O)c4cccc5cccc(c45)C3=O)nnc2-c2ccncc2)cc1`, the Potency result in experiment [1], in experiment [2] and in experiment [3] was “inactive” each time.

Consider `CC1(C)C2CCC(CO[C@@H]3O[C@H](CO[C@@H]4OC[C@](O)(CO)[C@H]4O)[C@@H](O)[C@H](O)[C@H]3O)C1C2` (stereo partly drawn), for which the Potency result in experiment [1], in experiment [2] and in experiment [3] was “inactive” throughout.

Take `CCOc1cc(C(C)(C)C)ccc1C1=NC(C)(c2ccc(Cl)cc2)C(C)(c2ccc(Cl)cc2)N1C(=O)N1CCN(CCCS(C)(=O)=O)CC1` (stereo not drawn): the Potency entry in experiment [1] is “inactive”. Moreover, the values for the Potency in experiment [2] and in experiment [3] were 0.817 µM (active) and 0.258 µM (active), respectively.

As for `C=C(C)C(=O)O[C@H]1[C@H]2C(=C)C(=O)O[C@@H]2/C=C(\CO)CC/C=C(/C=O)[C@@H]1O`, the Potency entry in experiment [1] was “inactive”. For the same compound, the Potency in experiment [2] is 12.7 µM (active); in experiment [3], 4.5 µM (active).

For `CC(O)(C(=O)O)C1CCC2(C)C1CCC1(C)C2CCC2C3(C)CCC(O)C(C)(COC4OC(CO)C(O)C(O)C4O)C3CCC21C` (stereo not drawn), the Potency result in experiment [1], in experiment [2] and in experiment [3] was “inactive” throughout.

In the case of `COc1c(CCC(=O)O)cccc1O[C@@H]1O[C@H](CO)[C@@H](O)[C@H](O)[C@H]1O`, the Potency entry in experiment [1], in experiment [2] and in experiment [3] was “inactive” each time.

`CC(=O)C=C=C1C(C)(C)CC(O)CC1(C)O[C@@H]1O[C@H](CO[C@H]2OC[C@](O)(CO)[C@H]2O)[C@@H](O)[C@H](O)[C@H]1O` (stereo partly drawn): the Potency result in experiment [1], in experiment [2] and in experiment [3] was “inactive” in each case.

For the compound `N#Cc1ccnc(Nc2cc(C3CCN(C4COC4)CC3)cc(N3CCC(F)(F)C3)n2)c1`, the Potency result in experiment [1] is “inactive”. Besides, the Potency in experiment [2] is 2.91 µM (active) and 934 nM (active); in experiment [3] it was 2.59 µM (active) and 525 nM (active).

With `CC1OC(=O)C[C@@H]2C(C(=O)O)=CO[C@@H](O[C@H]3O[C@H](CO)[C@@H](O)[C@H](O)[C@H]3O)[C@H]12` (stereo partly drawn), the Potency entry in experiment [1], in experiment [2] and in experiment [3] was “inactive” in each case.

As to `C[C@@H]1CC[C@@]23CC[C@]4(C)[C@@](C=CC5[C@@]6(C)CC[C@H](O)C(C)(C)C6CC[C@]54C)(OC2=O)C3[C@H]1C` (stereo partly drawn), the Potency entry in experiment [1], in experiment [2] and in experiment [3] was “inactive” in each case.

For the compound `O=C(NCCCNC(=O)c1ccc[nH]c1=O)c1cc(-c2ccccc2)on1`, in experiment [1], the Potency entry is “inactive”. Also, the Potency in experiment [2] was 8.33 µM (active); in experiment [3], 9.34 µM (active).

As for `CCCSc1nc(N[C@@H]2C[C@H]2c2ccc(F)c(F)c2)c2nnn([C@@H]3C[C@H](OCCO)[C@@H](O)[C@H]3O)c2n1`, the Potency entry in experiment [1] was “inactive”. The Potency in experiment [2] was 25.8 µM (active); in experiment [3], 18.3 µM (active).

Take `O=C(NCCCc1ccccc1)c1cccc(-c2cc(O)c3ncccc3c2)c1`: the Potency entry in experiment [1] was “inactive”. Moreover, the values for the Potency in experiment [2] and in experiment [3] were 12.9 µM (active) and 3.65 µM (active), respectively.

Regarding `Cc1nc2ccc(CN(C)c3ccc(C(=O)NC(CCC(=O)O)C(=O)O)s3)cc2c(=O)[nH]1` (stereo not drawn), in experiment [1], the Potency result is “inactive”. In addition, the Potency in experiment [2] and in experiment [3] was 0.0092 µM (active) throughout.

Take `O=C(O)C1=CO[C@@H](O[C@@H]2O[C@H](CO)[C@@H](O)[C@H](O)[C@H]2O)[C@@H]2C(CO)=CC[C@H]12`: the Potency entry in experiment [1], in experiment [2] and in experiment [3] was “inactive” each time.

For the origin of these results see PubChem BioAssay (NCATS).
